Screening data (PubChem)
Only some compounds are listed: those with a hit (about 2.9% of all), similar ones and a draw of the others.
IDH1 R132H inh = blocks human mutant IDH1 R132H enzyme. Potency, µM (top dose mostly 76.6 µM), actives largely listed as inhibitors. O75874. AID 602179. 390,000 compounds, 0.093% hits. IDH1-R132H enzyme, NADPH consumption, diaphorase/resazurin fluorescence; also: nearly all actives have a fitted effect of over 65% in size
Target sequence (O75874 whole entry R132H, stated change not applied): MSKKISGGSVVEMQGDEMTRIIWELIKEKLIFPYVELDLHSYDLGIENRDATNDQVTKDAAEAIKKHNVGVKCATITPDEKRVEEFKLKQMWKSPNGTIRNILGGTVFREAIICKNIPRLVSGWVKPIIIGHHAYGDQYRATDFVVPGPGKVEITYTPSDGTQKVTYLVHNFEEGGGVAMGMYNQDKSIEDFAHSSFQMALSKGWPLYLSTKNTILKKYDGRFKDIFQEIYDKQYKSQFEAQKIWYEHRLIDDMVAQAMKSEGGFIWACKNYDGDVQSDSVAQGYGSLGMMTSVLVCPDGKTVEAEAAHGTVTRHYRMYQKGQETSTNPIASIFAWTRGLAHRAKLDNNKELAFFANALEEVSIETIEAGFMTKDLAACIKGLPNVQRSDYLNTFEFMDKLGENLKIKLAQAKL
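IDH1-R132H (0.5 ug/mL dispensed) in pH 7.5 Tris buffer was preincubated 30 min with compound, then given a substrate mix of 0.016 mM NADPH and 2 mM alpha-KG for 80 min at room temperature; remaining NADPH was read by diaphorase/resazurin fluorescence.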
B2AR arrestin = agonists driving beta-arrestin recruitment to human beta2-adrenergic receptor. beta-arrestin recruitment to beta2AR, cell-based reporter. Potency, µM (doses to about 46.1 µM), usual class: activators. 330,000 compounds, 0.02% hits. AID 492947; also: nearly all actives have a fitted effect of over 65% in size
D3 antag = blocks the human D3 dopamine receptor; 360,000 compounds, 2.5% hits; D3R cells, DiscoveRx beta-arrestin luminescence, antagonist mode; stronger effect = lower value; max response, negative = inhibition, %; P35462; AID 652054; in the data active = max response below about -50%; inconclusive = no clear call, values can overlap the other calls
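Cells expressing the human receptor were seeded at 1500 cells/well, incubated overnight at 37 degrees C in 5% CO2, then exposed to library compounds with dopamine controls for 90 minutes at 37 degrees C before luminescent detection.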
DRD3 agonist = activates the human D3 dopamine receptor | AID 652048 | D3R DiscoveRx beta-arrestin cells, luminescence, 90 min | 410,000 compounds, 0.58% hits | max activation, % | P35462; in the data active = max activation above about 30%
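Cells at 1500/well, incubated overnight, then treated with pinned compounds (dopamine as control) for 90 min at 37 degrees C. DiscoveRx reagent added for 30 - 60 minutes at room temperature; luminescence read.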
Integrin act MD = integrin-mediated muscular dystrophy alleviation activation; alpha7betagal myoblasts, beta-gal FDG fluorescence, 48 h; Potency, µM (titrated, usually from 38.3 µM), most hits filed as activators; 350,000 compounds, 0.064% hits; also: nearly all actives have a fitted effect of over 60% in size
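alpha7betagal+/- myoblasts (passage 13, 250/well) treated 48 h at 37C with compounds at 1:260 dilution of DMSO stock. Lysed, then beta-galactosidase activity read as FDG fluorescence (ex 480/em 540) after 30 min, with pre-read for autofluorescence.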
Hits are given with their value; n = inactive; u = inconclusive; x = no result shown; [ ] = dose if it differs, or a comment. Unless noted, calls follow the shape of the dose curve; as a rule, active = well fitted curve in the direction sought with a large enough effect; inconclusive = small, poorly fitted or top-dose-only effect, or another doubt; inactive = no such curve, though single readings can be large; an effect the other way counts as inactive or inconclusive.

SMILES | IDH1 R132H inh | B2AR arrestin | D3 antag | DRD3 agonist | Integrin act MD
CC(C)(C)NC(=O)C(c1ccc(F)cc1)N(Cc1ccccc1Cl)C(=O)c1ccn[nH]1 (configuration not stated) | n | 1µM | n | n | n
CN(C)CCCN1c2ccc(O)cc2Sc2ccc(Cl)cc21 | n | x | -110 | n | n
O=C1c2ccccc2C(=O)N1Nc1ccc([N+](=O)[O-])cc1[N+](=O)[O-] | n | n | -75 | n | n
CC1=C/C(=N\NC(=S)NCc2ccccc2)CC1 | n | 7.1µM | n | n | n
Cc1ccc(S(=O)(=O)/N=C2\C=C(Nc3cccc(C(=O)O)c3)C(=O)c3ccccc32)c(C)c1 | n | n | -71 | n | n
CCOC(=O)C1CCN(C(=O)COc2ccc3c(c2)OCO3)CC1 | n | n | n | n | n
COc1ccc(OC)c(CNC(=O)c2cc(=O)[nH]c3ccc(S(=O)(=O)N4CCCCC4C)cc23)c1 (configuration not stated) | n | x | x | n | x
O=C(CSc1nc2[nH]ncc2c(=O)[nH]1)NCCc1ccccc1 | n | n | n | n | n
O=C(Nc1ccc(F)cc1)C(c1ccncc1)N1CCN(CC(=O)N2CCCC2)CC1 (configuration not stated) | x | x | n | n | x
Cc1cccc(C(=O)OCC(=O)NC2CCCCCCC2)c1 | n | n | u | n | n
C#CCOCCOCCOCCNc1nc(N2CCN(C(=O)CCCCCCCCCCNC(=O)[C@H]([C@@H](C)CC)n3cc(CCCCCN)nn3)CC2)nc(N2CCN(C(=O)CCCCCCCCCCNC(=O)[C@H](CCCCN)n3cc(CCCC(=O)O)nn3)CC2)n1 | n | n | n | 42 | n
Cc1ccc(-c2csc(Nc3ccc(C(=O)O)cc3)[n+]2Cc2ccccc2)cc1 | n | n | n | n | 8.9µM
Cc1cc[n+](CC(=O)N2CCCc3ccccc32)cc1 | n | n | -66 | n | n
CCOC1=C2[C@@H](CN(S(=O)(=O)c3ccccc3C)[C@H]2c2ccc(Cl)cc2)[C@H]2C(=O)NC(=O)[C@H]2C1 | x | x | -72 | n | x
CC(OC(=O)c1ccc2ccccc2c1)C(=O)N(C)Cc1ccccc1 (configuration not stated) | n | n | n | n | n
COc1cc([N+](=O)[O-])cc(/C=N/NC(=O)C(C)Nc2cccc3ccccc23)c1O (configuration not stated) | n | n | -84.2 | n | n
Cc1ccc2c(CN3CC(C)CC(C)C3)cc(=O)oc2c1 (configuration not stated) | n | n | n | n | n
COc1cc2c(cc1OC)C(c1cc(Br)ccc1F)N(C(=O)CCl)CC2 (configuration not stated) | u | n | -87 | n | n
CCOP(=O)(c1ccccc1)c1nc(-c2ccccc2Cl)oc1N1CCCCC1 (configuration not stated) | n | n | -72.8 | n | n
CCOC(=O)C1(C(F)(F)F)N=C(c2cccnc2)OC(N2CCOCC2)=N1 (configuration not stated) | n | n | -59 | n | n
Cc1ccc2c(c1)C(=O)CC1(CCCC1)O2 | n | n | n | n | n
COc1cc(OC)c(N(C)S(=O)(=O)c2cccc(C(=O)OCC(=O)c3c[nH]c4ccccc34)c2)cc1Cl | n | n | n | 32.8 | n
COc1ccc(NS(=O)(=O)c2cc(NC(=O)c3ccco3)ccc2N2CCCC2)cc1 | n | n | -56 | n | n
CC(=C\c1ccccc1)/C=C1/SC(=S)N(CC(=O)O)C1=O | x | x | x | n | x
COc1ccc(NC(=O)Nc2ccc(Br)cn2)cc1OC | n | n | n | n | u
SMILES | IDH1 R132H inh | B2AR arrestin | D3 antag | DRD3 agonist | Integrin act MD
CCCc1cc(-c2n[nH]c(C)c2-c2ccc(C(=O)OCC)o2)c(O)cc1O | n | n | n | 35.4 | n
CCOc1ccc(/C=C2\CCC(C3CCCC3)C2=O)cc1 (configuration not stated) | n | n | n | n | u
O=C(CN1CCN(c2ncccn2)CC1)N1CCc2ccccc21 | n | n | -81.7 | n | n
C/C(=N\NC(=O)c1cccc(S(=O)(=O)Nc2ccccc2Cl)c1)c1ccc(-n2ccnc2)cc1 | n | n | -52 | n | n
O=C(NC1CCCCC1)C(c1ccnc2ccccc12)n1c(=O)c(-c2ccccc2)nc2ccccc21 (configuration not stated) | x | x | -68 | n | x
COCc1nnc(NC(=O)c2sc3ccccc3c2Cl)s1 | n | n | n | n | n
O=C(C[C@H]1C/C=C\CC[C@H](Cc2ccc(F)cc2)C(=O)O[C@@H](c2ccccc2)CNC1=O)N[C@@H](CO)Cc1ccccc1 | n | n | n | n | n
COc1ccc(C(CNC(=O)c2cc3ccccc3o2)N2CCCCC2)cc1 (configuration not stated) | n | n | -74 | n | n
COc1ccccc1C(=O)N1CCC(C(=O)c2ccc(F)cc2)CC1 | n | n | -70 | n | n[7.66 µM]
COc1ccc(CCNc2nc(SCc3ccccc3F)nc3ccccc23)cc1OC | n | x | x | n | x
CCn1c(=O)cc(OCC(=O)N(C)c2ccc(OC)cc2)c2ccccc21 | n | x | x | n | x
Cc1ccc(NC(=O)C2CCCN(c3nnc(C)c4c(C)n(-c5ccccc5)nc34)C2)cc1Cl (configuration not stated) | n | x | x | n | x
Cc1cc(=O)n2c(C(=O)Nc3ccc(Br)cc3)c(C(=O)Nc3ccccc3)sc2n1 | n | x | x | n | x
COc1ccc(NC(=O)CN(C)C(=O)CNC(=O)c2ccc(C)s2)cc1 | n | n | n | n | n
COc1ccc(CN2C(=O)c3cccnc3C2Nc2ccc(C)cc2)cc1 (configuration not stated) | n | n | n | n | n
Fc1ccccc1Cn1c(-c2ccccc2)nc2ccccc21 | n | x | x | n | x
CCc1ccc(CN2CCN(C(=O)c3cccc(OC)c3OC)CC2)cc1 | n | n | -57 | n | n
CCN(CC)CCCNC(=S)Nc1ccc(Br)cc1 | n | n | n | n | n
COc1ccc(-c2cc(C(F)(F)F)nc(S(=O)(=O)CCCC(=O)Nc3ccccc3C(F)(F)F)n2)cc1OC | n | x | x | n | x
Cc1cc(C)n(-c2cc(N3CCN(S(=O)(=O)c4ccc5ccccc5c4)CC3)ccc2[N+](=O)[O-])n1 | n | n | -55 | n | n
C#CCOCCOCCOCCNc1nc(N2CCN(C(=O)[C@H]([C@@H](C)CC)n3cc([C@@H](N)CC(C)C)nn3)CC2)nc(N2CCN(C(=O)[C@H](Cc3ccc(O)cc3)n3cc([C@@H](N)C(C)CC)nn3)CC2)n1 (some centres not stated) | n | n | -50 | n | n
Cc1ccc(Sc2nnc(Cc3ccccc3)c3ccccc23)cc1 | n | n | -51 | n | n
Cc1cc(N2C3CCC2CC(O)(c2ccc(F)cc2)C3)nc(-c2ccccc2)n1 (configuration not stated) | n | n | -60.1 | n | u
Cc1cccn2c(=O)c3cc(C(=O)NC(C)C)n(C)c3nc12 | n | x | x | n | x
CN(CCN1CCc2ccccc2C1)Cc1nc(Cc2ccccc2F)no1 | n | n | -59 | n | n
SMILES | IDH1 R132H inh | B2AR arrestin | D3 antag | DRD3 agonist | Integrin act MD
O=C1NC[C@H](c2ccccc2)N(CCCCC2CCCCC2)C1=O | x | x | -58 | n | x
COC(=O)Cc1cc(=O)n2[nH]c(C)cc2n1 | n | n | -52 | n | n
Cc1ccc(-c2nc3cccnc3o2)cc1NC(=O)COc1ccc(Cl)cc1C | n | n | n | n | n
CCCCN1C(=O)C(CC(=O)NCCN2CCOCC2)CC(C(=O)N2CCCCCC2)=C1C (configuration not stated) | x | x | u | n | x
Cc1sc2nc(C3CC3)nc(SCC(=O)N3CCCc4ccccc43)c2c1C | x | n | x | x | x
CCCCc1nc2ccccc2c(N)c1CCC (tested in a mixture with another compound) | n | n | n | n | 11.2µM
